Reference: PubChem BioAssay (NCATS)
Records with an inconclusive call do not appear. The source made the active and inactive calls. The call rests on the fitted dose curve; in most records, active means well fitted inhibition curve with a large enough effect; inconclusive means small, poorly fitted or top-dose-only effect; inactive means flat fitted curve, though single readings scatter.

Legend:
Test in all cases: qHTS profiling for inhibitors of Plasmodium falciparum proliferation (AID 504749); further: nearly all actives have a fitted effect of over 60% in size
Details in all cases: P. falciparum in erythrocytes, SYBR Green DNA, 72 h; series mostly up to 28.7 µM
JCK = tested on: JCK
Outline: (§1)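 Three-day growth assay of blood-stage parasites in erythrocytes (0.3% parasitemia, 2.5% hematocrit) at 37 C, 5% CO2, quantified by SYBR Green DNA staining after overnight detergent lysis.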

N140 = tested on: N140
Outline: as §1

P94_40 = tested on: P94_40
Outline: as §1

PAD = tested on: PAD
Outline: as §1

PC15 = tested on: PC15
Outline: as §1

PC26 = tested on: PC26
Outline: as §1

PC49 = tested on: PC49
Outline: as §1

SC27B = tested on: SC27B
Outline: as §1

TAB109 = tested on: TAB109
Outline: as §1

P93_24 = tested on: P93_24
Outline: as §1

Measured: outcome

CCOC(=O)C(CCc1ccccc1)NC(C)C(=O)N1Cc2ccccc2CC1C(=O)O (centres undefined)
inactive: JCK | N140 | P94_40 | PAD | PC15 | PC26 | PC49 | SC27B | TAB109

CCc1cccc2c3c([nH]c12)[C@@](CC)(CC(=O)O)OCC3
inactive: JCK | N140 | P93_24 | P94_40 | PAD | PC15 | PC26 | PC49 | SC27B | TAB109
